Source: PubChem (National Center for Advancing Translational Sciences (NCATS))
TDP1 cell noCPT – qHTS for Inhibitors of human tyrosyl-DNA phosphodiesterase 1 (TDP1): qHTS in cells in absence of CPT. DT40 Tdp1-/- hTDP1 cells, no CPT, ATP luminescence, 48 h. Potency, µM (top dose mostly 46.2 µM), most hits filed as inhibitors. 420,000 tested, 15% active. AID 686978, 2013; further: nearly all actives have a fitted effect of over 55% in size
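Seeded 400 DT40-hTDP1 cells/well (vehicle DMSO, no 20 nM CPT); pinned compounds; ≥48 hr at 37 °C; CellTiter-Glo luminescence as viability measure.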
TDP1 block – inhibitors of human tyrosyl-DNA phosphodiesterase TDP1; Q9NUW8; recombinant TDP1, AlphaScreen DNA substrate cleavage; Potency, µM (titrated, usually from 130 µM), most hits filed as inhibitors; 350,000 tested, 0.28% active; further: nearly all actives have a fitted effect of over 40% in size
Target sequence (Q9NUW8 whole entry, looked up): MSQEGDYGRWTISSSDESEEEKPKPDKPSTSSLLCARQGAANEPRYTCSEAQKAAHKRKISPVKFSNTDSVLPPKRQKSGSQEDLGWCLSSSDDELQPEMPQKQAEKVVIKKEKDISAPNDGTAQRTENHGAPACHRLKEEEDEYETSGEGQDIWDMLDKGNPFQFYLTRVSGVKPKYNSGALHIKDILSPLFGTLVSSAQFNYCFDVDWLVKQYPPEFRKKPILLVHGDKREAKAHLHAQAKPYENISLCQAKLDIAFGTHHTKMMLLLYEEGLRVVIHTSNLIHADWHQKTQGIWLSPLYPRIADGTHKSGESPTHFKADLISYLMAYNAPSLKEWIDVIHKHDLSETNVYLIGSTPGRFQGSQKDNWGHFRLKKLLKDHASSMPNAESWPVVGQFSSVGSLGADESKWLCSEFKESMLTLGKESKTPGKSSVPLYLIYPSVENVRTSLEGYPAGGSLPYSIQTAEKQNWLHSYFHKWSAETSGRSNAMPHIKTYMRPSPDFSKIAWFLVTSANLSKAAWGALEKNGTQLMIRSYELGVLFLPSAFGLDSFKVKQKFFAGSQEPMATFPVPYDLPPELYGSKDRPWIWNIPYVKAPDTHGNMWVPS
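Steps: enzyme plus compound, 15 min RT; add biotin/phosphotyrosine-FITC oligonucleotide (15 nM final), react 5 min; add donor/acceptor beads (10 ug/ml final), 10 min; read AlphaScreen. Tdp1 at 1 nM final.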
IL-1B inflam inh – inflammasome signaling inhibition, IL-1 beta readout; activity change, % at 57.5 µM; 360,000 tested, 4.7% active; AID 743279; THP-1 LPS/ATP IL-1B secretion, AlphaLISA, 16 h; stronger effect = lower value; in the data active means activity change below about -50%; inconclusive means mostly about -30% to -49%
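Secreted IL-1B measured by AlphaLISA bead assay after 16 h compound exposure of THP-1 cells; compounds (final up to 57.5 uM) added 1 h before LPS (250 ng/mL) and ATP (1.25 mM) stimulation; lower signal means less secretion.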
HepG2 tox – counter-screen for TGF-b inhibitors: cytotoxicity in HepG2 cells; 410,000 tested, 0.76% active; Potency, µM (doses to about 46.1 µM), usual class: cytotoxic; HepG2 CAGA-GFP viability, ATP luminescence, 18 h
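CellTiter-Glo luminescence gave cytotoxicity after 18 hours at 37 degrees C. The cells were HepG2 CAGA-GFP in 1% FBS DMEM, stimulated with 500 pg/mL TGF-beta after compound addition. %Activity was normalised to no-cell wells (complete cell-killing) and DMSO (no toxicity), and curves were fitted and classified.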
TGFb inhibitor – TGF-b pathway inhibition. Potency, µM (highest dose often 46.1 µM), most hits filed as inhibitors. 410,000 tested, 1.2% active. HepG2 CAGA-GFP TGF-b/SMAD3 reporter, GFP fluorescence, 18 h; TGF-beta stimulated, 500 pg/mL final; further: nearly all actives have a fitted effect of over 65% in size
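HEPG2 CAGA-GFP reporter cells (1000/well, DMEM with 1% FBS) received compounds, then recombinant TGF-beta at 500 pg/mL final for 18 hours at 37 degrees C. Per-cell GFP summed per well was normalised to unstimulated and stimulated DMSO controls before curve fitting.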
TDP1 cell CPT – growth inhibition of DT40 Tdp1-/-;hTDP1 cells with camptothecin (screen for TDP1 inhibitors); chicken DT40 Tdp1-/-;hTDP1 cells + 20 nM CPT, ATP luminescence, 48 h; Potency, µM (doses to about 46.2 µM), actives largely listed as inhibitors; 420,000 tested, 12% active; AID 686979; further: nearly all actives have a fitted effect of over 55% in size
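Chicken DT40 Tdp1-/- cells stably complemented with human TDP1 were seeded at 400 cells/well in medium containing 20 nM camptothecin, exposed to pin-transferred compounds, and grown at 37 °C for at least 48 hr. Viability was read as ATP luminescence.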
Numbers stand for hits; n = inactive; u = inconclusive; x = not tested or not shown; [ ] = another dose, or the depositor's remark. Rows were chosen to be rich in hits. Some 19% of all compounds tested hit in one or more screens of this group. Unless noted, the call rests on the fitted dose curve; in most records, active means well fitted curve in the direction sought with a large enough effect; inconclusive means small, poorly fitted or top-dose-only effect, or another doubt; inactive means no such curve, though single readings can be large; an effect the other way counts as inactive or inconclusive.

SMILES | TDP1 cell noCPT | TDP1 block | IL-1B inflam inh | HepG2 tox | TGFb inhibitor | TDP1 cell CPT
CC(=O)N(O)c1ccc(C=Cc2ccccc2)cc1 | 0.41µM | x | n | n | u | 2.1µM
FC(F)(F)c1cccc(Oc2nc(-c3ccccc3)nnc2C(F)(F)F)c1 | u | n | u | n | n | n
O=C(NCCc1ccccc1)c1nc2nc(-c3cccs3)cc(C(F)(F)F)n2n1 | 29.1µM | n | n | n | n | 20.6µM
Cc1ccc(S(=O)(=O)Nc2c(C(=O)O)[nH]c3ccccc23)c(C)c1 | n | n | n | n | n | n
CC(C)c1ccc(NC2CCCN(C(=O)CCN3CCCCO3)C2)cc1 (centres undefined) | n | n | n | n | n | n
CCOc1ccc(NC(=O)c2cccc3c(=O)c4c([nH]c23)CCCC4)cc1 | n | n | x | n | n | n
Cc1[nH]n(-c2ccccc2)c(=O)c1C=Nc1ccc(S(=O)(=O)N=C(N)N)cc1 | n | n | n | n | n | n
O=C1NC(=Nc2ccccc2)SC1Cc1ccccc1 (centres undefined) | n | n | n | n | n | n
CS(=O)(=O)NCCc1csc2nc(-c3ccccc3)nn12 | n | n | x | n | n | n
Brc1ccccc1OCCN1CCCC1 | n | x | n | n | n | n
C=CCn1c(=O)/c(=C/c2cc(OC)c(OC)c(OC)c2)s/c1=C(/C#N)c1nc2ccccc2n1C | 18µM | n | n | n | n | 23µM
COc1ccccc1N1CCN(/N=C/c2ccccc2C(=O)O)CC1 | n | x | n | n | n | n
COC(=O)CSc1ncc2c(n1)-c1ccccc1N(Cc1ccccc1C)S2(=O)=O | n | n | x | n | n | n
Cc1ccnc2ccc3ccccc3c12 | u | x | x | n | n | u
CCCCN(C=O)c1c(CC)nc2ccc(C(=O)NCCN(C)C)cn12 | n | x | n | n | n | n
O=C(NC1CCCCC1)C(c1ccncc1)n1c(=O)c(-c2ccccc2)nc2ccccc21 (centres undefined) | n | x | n | x | x | n
Cc1ccc2c(c1)C(=O)OC(C(=O)Nc1ncc(Cc3ccccc3Cl)s1)C2 (centres undefined) | x | n | x | n | n | x
COc1ccc(C)cc1NC(=O)CN(c1cc(C(F)(F)F)ccc1Cl)S(C)(=O)=O | 16µM | x | x | n | u | u
Cc1c(C(=O)Nc2ccc(Br)cc2F)oc2ccc(S(=O)(=O)N3CCC4(CC3)OCCO4)cc12 | u | n | x | n | n | n
CCN(C(=O)COC(=O)c1cc(-c2cccs2)nc2ccccc12)C1CCS(=O)(=O)C1 (centres undefined) | n | n | -53.6 | n | n | n
COC(=O)COc1ccc(Oc2nc(NC(C)(C)C)nc(N3CCOCC3)n2)nn1 | n | n | x | n | n | n
CCN1CCCc2cc(CN(CCN3CCOCC3)C(=S)Nc3cccc(Cl)c3)ccc21 | 13µM | n | u | n | n | 16µM
Cc1cc(C)nc(NS(=O)(=O)c2ccc(N=Cc3c(C)[nH]n(-c4ccccc4)c3=O)cc2)n1 | u | n | n | n | n | 21µM
O=C(NCCc1ccccc1)[C@@H]1CC=C[C@@H]2CCN(C3CC3)C(=O)[C@@H]21 | n | x | x | n | n | n
COc1ccc(C#Cc2c(-c3ccc(OC)cc3)oc3ccc(-c4ccc(OC)cc4)cc23)cc1 | n | x | n | n | n | n
SMILES | TDP1 cell noCPT | TDP1 block | IL-1B inflam inh | HepG2 tox | TGFb inhibitor | TDP1 cell CPT
COc1ccc(CNCC(O)(c2ccc(Cl)cc2)c2ccc(Cl)cc2)cc1 | 18µM | n | n | 10µM | n | 15µM
CC(=O)NC(=S)NNC(=O)C(c1ccccc1)c1ccccc1 | 21µM | n | n | n | n | 13µM
O=C(O)c1ccccc1-c1c2cc(Br)c(=O)c(Br)c-2oc2c(Br)c(O)c(Br)cc12 | x | n | x | x | x | x
COc1ccc(CNc2ncnc3ccc(-c4ccoc4)cc23)c(OC)c1 | n | x | x | x | x | u
CCc1ccc(CN(Cc2cn[nH]c2-c2ccc(OC)cc2)C(=O)Nc2cc(Cl)ccc2OC)cc1 | 23µM | n | x | n | u | 16µM
Cc1ccc(NC(=O)c2cc(-c3cccs3)nc3ccccc23)nc1 | 13µM | n | u | n | n | 23µM
O=C(Nc1cccc(NC(=O)c2ccccc2Cl)c1)c1ccco1 | n | n | n | n | n | n
C/C(=N\NC(=O)C1(C)CC1(Br)Br)c1ccc(NC(=O)C2CCC2)cc1 (centres undefined) | u | n | n | n | u | 18µM
CCOCCCNc1nc2c(S(=O)(=O)c3ccc(CC)cc3)nnn2c2ccc(Cl)cc12 | u | n | x | n | n | u
CC1(C)SC2c3ccccc3C(=O)N2[C@@H]1C(=O)O (some centres undefined) | n | x | n | n | n | n
Cc1cnc(-n2ncc(C(=O)NCc3ccccn3)c2C2CC2)nc1-c1cccs1 | n | x | x | x | x | n[9.04 µM]
CN(Cc1ccco1)C(=O)c1cc(NC(=O)C2CCC2)c2c(c1)nc(-c1ccncc1)n2C | n | x | x | x | x | u
CCC1(C)NC(c2ccc3c(c2)OCO3)=CC(c2ccccc2O)N1 (centres undefined) | 11.2µM | n | x | n | n | u
Cc1nc(C)n(CC(=O)NCC2Cc3cc(-c4cccc(OC(F)(F)F)c4)ccc3O2)n1 (centres undefined) | 0.0184µM | x | x | x | x | n
COc1ccc(Cn2cnc3c(N)c(C)c(C)cc32)cc1 | n | n | n | n | n | n
COc1ccc(Nc2nnc(-c3ccc(C)c(S(=O)(=O)N4CCN(C)CC4)c3)c3ccccc23)cc1 | u | x | x | n | 14µM | u
COC(=O)c1c(NC(=O)CSc2ncnc3ccccc23)sc(C)c1C | 23µM | x | n | n | u | 18µM
Cc1ccc(-c2noc(CC(=O)c3ccc([N+](=O)[O-])cc3)n2)cc1 | u | x | n | n | n | u
CCN(CC)CCn1c2c(c(SCC(=O)Nc3nc4ccccc4s3)nc1=O)CCC2 | u | n | -99 | n | n | n
Clc1ccccc1Nc1nc(NCc2ccccc2)nc2ccsc12 | 9.2µM | x | n | n | n | 9.2µM
Cc1sc2nc(CN(Cc3ccccc3)C(=O)NC3CCCCC3)[nH]c(=O)c2c1C | 18µM | x | u | n | u | 21µM
Cc1ccccc1C(=O)Nc1ccccc1OCc1cc(=O)n2ccccc2n1 | u | n | x | n | n | u
CCOC(=O)C1(CC2CCCCO2)CCN(Cc2nc3ccccc3nc2C)CC1 (centres undefined) | u | n | n | n | n | u
Fc1ccccc1CNc1nc(-c2cccnc2)nc2ccccc12 | 23µM | n[0.0935 µM] | -97 | n | u | u
CSc1cc(-c2ccccc2)n(Cc2ccc(Cl)cc2Cl)c(=O)c1C#N | 23µM | n | n | n | n | 18µM
